Most compounds without a hit are left out; they make up all but 3.7% or so of the library.
Nrf2 ARE act: activators of Nrf2 (ARE) signaling | AREc32 ARE-luciferase reporter (MCF7-derived line), luminescence, 24 h | Potency, µM (highest dose often 46.1 µM), for the others: at the highest dose activation, hits mostly activators | actives 0.31% (n = 410,000); note: % of control where 0% means no effect; nearly all actives have a fitted effect of over 65% in size
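Steps: seed AREc32_Fluc cells (1000/well, 5% FBS OPTI-MEM); incubate overnight at 37 deg C; add 23 nL compound; incubate 24 hr; add Steady-Glo; hold 30 min RT; read luminescence.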
Nrf2 block: blocks Nrf2 signaling; A549 ARE-Fluc reporter, luciferase luminescence, 18-24 h; Potency, µM (top dose mostly 46 µM), inactives show at the top dose activity change, negative = inhibition, usual class: inhibitors; actives 2.1% (n = 360,000); note: % is set by controls: 0 for no effect and ±100 for the full control effect; nearly all actives have a fitted effect of over 60% in size
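Nrf2 function is reported as luminescence of an ARE-controlled luciferase in A549 cells. Compounds were tested at several concentrations, and a CellTiter-Fluor read on the same wells flagged cytotoxicity.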
A549 tox: A549 cytotoxicity, counter-screen for Nrf2 inhibitors | A549 ARE-Fluc cells, CellTiter-Fluor viability, 18-24 h | Potency, µM (highest dose often 46 µM), for the others: top-dose activity change, negative = cytotoxicity, usual class: inhibitors | actives 0.16% (n = 390,000); note: % is set by controls: 0 for no effect and ±100 for the full control effect
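A549 ARE_Fluc cells in 5% FBS OPTI-MEM were exposed to compounds in concentration-response for 18-24 h at 37 deg C. Viability was read by CellTiter-Fluor fluorescence (Ex 405/Em 525) after 30 min, before the luciferase read.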
ELG1 repair inh: ELG1-dependent DNA repair inhibition. Potency, µM (series often up to 46.1 µM), for inactives: at the highest dose activity change, negative = inhibition, actives largely listed as inhibitors. AID 504467. actives 2.3% (n = 330,000). HEK293T ELG1-luciferase reporter, luminescence, 16 h; DNA damage induced by 5-fluorouridine; note: % is set by controls: 0 for no effect and ±100 for the full control effect; nearly all actives have a fitted effect of over 55% in size
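Step one: seed 2,000 cells per well. Step two: pin-transfer compound or DMSO alongside 5-fluorouridine. Step three: incubate 16 hr, 37 °C, 5% CO2. Step four: add ONE-Glo, wait 30 min, read luminescence.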
Numbers without * were called inactive; u = inconclusive; x = not tested or not shown; [ ] = another dose, or the depositor's remark. Calls come from the whole dose curve; as a rule, active = well fitted curve in the direction sought with a large enough effect; inconclusive = small, poorly fitted or top-dose-only effect, or another doubt; inactive = no such curve, though single readings can be large; an effect the other way counts as inactive or inconclusive. Potency is the fitted concentration of half-maximal effect.

SMILES	Nrf2 ARE act	Nrf2 block	A549 tox	ELG1 repair inh
Cc1ccc(NC(=O)C2COc3ccccc3O2)cc1S(=O)(=O)N1CCOCC1 (stereo not given)	3%	1%	6%	0%
CCOc1ccc2oc(C(=O)N(C)CCc3ccc(OC)c(OC)c3)c(C)c2c1	3%	-10%	0%	18µM*
O=C1N=C(N2CCN(c3ccccc3)CC2)S/C1=C\c1ccco1	6%	5%	1%	u
CO/N=C/c1ccc(N2CCN(C(=O)c3ccc(C)cc3)CC2)c([N+](=O)[O-])c1	0%	-19%	-7%	21µM*
COc1ccc(Cn2nnnc2CN(Cc2cc3ccc(C)cc3[nH]c2=O)C2CCCC2)cc1	1%	21µM*	u	13µM*
CCC(C)[C@@H](CN)NCC1(c2ccccc2)CC1 (stereo not given in full)	0%	-20%	6%	-3%
COc1ccc(-c2cc(C(=O)Oc3cccc(C)c3C)c3ccccc3n2)cc1	0%	-3%	10%	x
CN(C)/C=C/C(=O)c1ccc(Cl)c([N+](=O)[O-])c1	13µM*	3%	-11%	12%
Cc1cccc(C)c1OCc1cc(C(=O)N2CCC(c3ccccc3)CC2)no1	1%	30%	13%	u
c1ccc2c(N3CCOCC3)nc(-c3ccncc3)nc2c1	1%	x	8%	6.5µM*
Cc1nnc(SCC(=O)NCc2ccc(N(C)C)cc2)c2nn(-c3ccccc3)c(C)c12	13%	-7%	5%	x
CC(C)(C)C1CCC2(CC1)CC(=O)c1ccccc1O2 (stereo not given)	-1%	-18%	-9%	-2%
COc1ccc(CCn2c(C(C)C)nc3c(c(=O)c4ccccc4n3C)c2=O)cc1	0%	-4%	-14%	16µM*
CC1CCCCN1C(=O)c1cc2nc(-c3ccccc3)cc(-c3ccccc3)n2n1 (stereo not given)	-1%	u	-14%	16µM*
CC(C)Cn1c(/C=C/c2ccco2)nc2ccccc21	13µM*	12%	2%	13%
CC(=O)Nc1ccc(C(=O)OCC(=O)N2CCC(Cc3ccccc3)CC2)cc1	0%	-14%	1%	6.5µM*
COc1ccccc1-c1nc(-c2ccncc2)no1	4%	u	-3%	u
COc1ccc(NS(=O)(=O)c2ccc3c(c2)N(C(C)=O)CCO3)c(OC)c1	0%	u	0%	6%
COC(=O)c1sc2cccc(F)c2c1S(=O)(=O)NCc1ccccc1Cl	13µM*	28%	-1%	x
O=C(NNc1nc(=O)c2cccnc2s1)c1ccccc1O	2%	-17%	-19%	15µM*
CC(=O)c1c(C)[nH]c(C(=O)OCc2ccc(F)cc2Cl)c1C	6%	13µM*	-13%	9.2µM*
COc1ccccc1C1CC(c2ccccc2)=NN1S(=O)(=O)c1ccccc1 (stereo not given)	0%	-25%	12%	23µM*
Cc1c(C(=O)O)sc2nc(-c3cccs3)cc(C(F)(F)F)c12	19%	u	-2%	-18%
CCCCNc1c(-c2cccc(-c3ccc(OC)cc3)c2)nc2ccc(C)cn12	-3%	u	u	3.2µM*
COC(=O)C(C)Nc1cccc(Br)c1 (stereo not given)	0%	-1%	1%	10%
SMILES	Nrf2 ARE act	Nrf2 block	A549 tox	ELG1 repair inh
Clc1ccc(N2CCN(Cc3nnc(-c4ccc5c(c4)OCO5)o3)CC2)cc1	-1%	12%	-5%	x
CC(=O)c1cccc(NC(=O)Nc2nnc(N3CCCC3)s2)c1	1%	-15%	6%	x
O=C(Nc1ccc(OCc2ccccc2Cl)cc1)c1cccnc1	-2%	9.2µM*	0%	-1%
CCOc1ncccc1C(=O)Nc1ccc(C(=O)Nc2ccc(OC)cc2)cc1	-1%	8.2µM*	-15%	u
CCOC(=O)c1cccc(NC(=O)c2cc3cc4cc(OC)ccc4nc3s2)c1	0%	23µM*	u	x
COc1ccc(OC)c(NC(=O)Nc2c(C)n(C)n(-c3ccccc3)c2=O)c1	0%	13%	10%	x
Cc1nc(NC(=O)c2ccccc2)sc1-c1csc(NCCc2ccccc2)n1	3%	u	-15%	u
COc1ccccc1C(=O)N/C(=N/c1nc(C)cc(C)n1)Nc1ccccc1	14%	u	-15%	u
COc1ccc(/C=N/NC(=O)c2ccoc2C)cc1COc1ccc(Cl)cc1	3%	13µM*	-28%	x
O=C(COC(=O)/C=C/c1ccccc1[N+](=O)[O-])Nc1ccc2[nH]c(=O)[nH]c2c1	11µM*	-1%	2%	-1%
Cc1ccc(C)c(OCC(=O)Nc2ccncc2)c1	2%	5.2µM*	3%	11%
CC(=O)CCn1cnc([N+](=O)[O-])n1	0%	28%	0%	15%
COc1ccc(-c2onc(C)c2-c2ccc(C(=O)OC(C)C)o2)c(O)c1	1%	-1%	-11%	23µM*
COc1cc(OC)c(NC(=O)c2csc(C)c2)cc1Cl	13µM*	21%	-3%	-19%
COc1ccc2c(=O)c3c(=O)n(Cc4ccco4)c(-c4cc(OC)c(OC)c(OC)c4)nc3oc2c1	3%	-3%	-17%	13µM*
O=C(NC1CCCCCC1)c1cc(S(=O)(=O)N2CCCCC2)ccc1N1CCOCC1	0%	0%	-3%	-8%
Cc1ccc(NC(=O)CN2CCCC2c2cccs2)cc1S(=O)(=O)N1CCCCC1 (stereo not given)	1%	21µM*	-15%	u
Cc1ccc(C)c(C(C)NC(=S)NCc2ccc(F)cc2)c1 (stereo not given)	-1%	u	7%	u
Cc1c(/C=N/NC(=O)c2ccc(O)cc2)c2ccccn2c1C(=O)c1ccc(F)cc1	4%	u	u	u
COC(=O)c1ccc2c(=O)n(CCCCCC(=O)N3CCN(c4ccc(F)cc4)CC3)c(=O)[nH]c2c1	0%	-11%	1%	2.9µM*
CC12CCC(C)(c3nc4ccccc4nc31)C2(C)C	0%	4%	4%	0%
CN(CC(=O)Nc1ccc(Cl)c(C(F)(F)F)c1)C(=O)c1cccc2cccnc12	3%	-5%	-6%	-19%
O=C(NCc1ccc2c(c1)CCN2C(=O)c1ccncc1)c1cccc(Cl)c1	0%	x	-8%	x
C=CCN=c1scc(-c2ccc3c(c2)NC(=O)CO3)n1/N=C(\C)c1ccccn1	8%	16µM*	u	u
O=C1CS/C(=N/N=C/c2cccs2)N1Cc1ccc(F)cc1	3%	u	-8%	21µM*
COc1ccc(-c2cc(C(F)(F)F)nc(NCc3ccc(Cl)cc3)n2)cc1	0%	-7%[9.27 µM]	-10%	x
COc1cccc(CNC(=O)COC(=O)c2c(C)nn(-c3ccccc3)c2Cl)c1	0%	-4%	-1%	23µM*
